Measured potencies and affinities stand elsewhere. Activity calls are given as the source filed them. No rule for the calls is given here.
Biological target: Beta-2 adrenergic receptor (Homo sapiens) (UniProt P07550)
Experiment: beta2AR agonists driving receptor internalization, dose response, cell-based, FAP fluorogen, flow cytometry, cherry pick 1 (AID 588763)
Conditions: AM2.2-beta2AR cells, 90 min; series mostly up to 33 µM

Chain of Beta-2 adrenergic receptor (Homo sapiens) (P07550 whole entry, looked up): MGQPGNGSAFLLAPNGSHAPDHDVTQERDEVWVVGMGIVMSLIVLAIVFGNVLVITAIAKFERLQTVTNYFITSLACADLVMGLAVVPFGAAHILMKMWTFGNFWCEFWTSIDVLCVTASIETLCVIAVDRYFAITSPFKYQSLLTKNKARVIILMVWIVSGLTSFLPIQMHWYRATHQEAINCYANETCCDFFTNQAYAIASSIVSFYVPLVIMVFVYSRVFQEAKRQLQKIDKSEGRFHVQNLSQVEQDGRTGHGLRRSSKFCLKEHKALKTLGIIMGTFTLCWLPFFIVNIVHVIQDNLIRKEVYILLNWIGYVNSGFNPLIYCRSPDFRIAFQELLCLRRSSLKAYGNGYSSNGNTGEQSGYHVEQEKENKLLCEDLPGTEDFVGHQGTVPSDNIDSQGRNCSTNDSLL

outcome, inactive:
C=CCn1c(CCNC(=O)c2cccs2)nnc1SCC(=O)Nc1cccc(Cl)c1C, O=C(COc1ccc(S(=O)(=O)N2CCOCC2)cc1)Nc1ccc2c(c1)OCCO2, O=C(c1cc2c(ccc3ccccc32)o1)N1CCN(c2ncc(C(F)(F)F)cc2Cl)CC1, Cc1ccc(S(=O)(=O)c2ccc([N+](=O)[O-])o2)cc1, COc1ccc(NC(=O)c2cccc(N3C(=O)c4cccc([N+](=O)[O-])c4C3=O)c2)cc1, CC(=O)Nc1ccc(CN2CCC(Oc3ccc(C(=O)N4CCCC4)cc3)CC2)cc1, O=[N+]([O-])c1cnc(Sc2ccncn2)s1, CCC(NC(=O)c1cc(COc2ccc(C)nc2)on1)c1ccc(C)cc1 (stereo unspecified), O=C(CN1CCOCC1)N1CCN(c2nnc(-c3ccccc3)c3ccccc23)CC1, COc1ccc(OC)c(C(=O)NC(CC(N)=O)c2ccc(N3CCN(c4ccccn4)CC3)c([N+](=O)[O-])c2)c1 (stereo unspecified), Cc1ccc(OCc2cc(C(=O)NC3CCc4ccccc43)no2)cn1 (stereo unspecified), COc1ccc(S(=O)(=O)N(C)CC(=O)N2CCN(c3ccc(F)cc3)CC2)cc1OC, CSc1nc(SCCO)c2sc3nc(-c4ccco4)c4c(c3c2n1)CC(C)(C)OC4, Cc1cccc(CN2CCC(Oc3ccc(C(=O)N4CCCCC4)cc3)CC2)c1, O=C(COc1ccc(S(=O)(=O)N2CCOCC2)cc1)Nc1ccc(Br)cc1, COc1ccccc1CCC(=O)Nc1cccc(S(=O)(=O)N2CCCCCC2)c1

Reference: PubChem BioAssay AID588763 (NMMLSC, 2011)
